The test system of test [1] is Zika virus NS2B-NS3 protease (unlinked complex). Put plainly: Primary screen GU Rhodamine qHTS for Zika virus inhibitors: Unlinked NS2B-NS3 protease assay (AID 1347159). Also: nearly all actives have a fitted effect of over 60% in size. A digest of the protocol: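 Compounds, tested up to 114 microM, were incubated for 15 minutes with 25 nM unlinked NS2B-NS3 protease at pH 8.0. Cleavage of 1.5 microM Rhodamine110 substrate was then followed by fluorescence for 15 minutes.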

In test [2] the test system is Zika virus NS2B-NS3 protease (linked construct). Description: Primary screen NINDS Rhodamine qHTS for Zika virus inhibitors (AID 1347160). Also: nearly all actives have a fitted effect of over 55% in size. The note with it: outcome: dose series up to 57.1 µM unless noted. A digest of the protocol: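 Percent inhibition, normalized to uninhibited and enzyme-free controls, is fitted to a 4-parameter Hill equation. Fluorescence change comes from a 15-min cleavage of 1.5 microM bis-peptide Rhodamine110 substrate by 25 nM linked NS2B-NS3 at room temperature.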
A general note: In qHTS, concentration-response curves come from the screen itself.

Test [3] in a line: qHTS to identify inhibitors of the type 1 interferon - major histocompatibility complex class I in skeletal muscle: primary screen against the NCATS Pharmaceutical Collection (AID 1347407).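 Also: luminescence of HiBiT knocked into endogenous HLA-B as interferon-induced MHC class I level.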 A digest of the protocol: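 A qHTS format is used: 8-point, 1:5 compound series with 46 uM top final concentration, applied alongside 4 ng/ml IFN-beta to HLA-B*08:01-HiBiT knock-in myoblasts. Luminescence is measured after 24 h treatment.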

In test [4] the target is Protein phosphatase 1D (Homo sapiens) (UniProt O15297). Put plainly: RapidFire Mass Spectrometry qHTS Assay for Modulators of WT P53-Induced Phosphatase 1 (WIP1) (AID 1347424).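 Also: amount of dephosphorylated VEPPL-S-QETFS peptide product formed by WIP1; series mostly up to about 63 µM.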 A digest of the protocol:
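WIP1 (10 nM final) was preincubated 1 h at room temperature with compounds in Tris-HCl pH 7.5, 30 mM MgCl2, TCEP, EGTA, BSA; 2 uM VEPPL-pS-QETFS phosphopeptide was added for 5 min, quenched with formic acid, and dephosphorylated product quantified by RapidFire MS.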

For test [5] the target is unchanged. Put plainly: Rhodamine-PBP qHTS Assay for Modulators of WT P53-Induced Phosphatase 1 (WIP1) (AID 1347425). The gist of the method: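 Steps: enzyme with Rh-PBP sensor and compounds, room-temperature incubation of 1 hr, baseline read, addition of VEPPL-pS-QETFS (10 uM final), kinetic fluorescence reads at 525/598 nm. Activity equals final minus baseline signal.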

Test [6] can be described thus: Primary qHTS for inhibitors of La Crosse Virus (LACV) - induced cell death in SH-SY5Y cells (AID 1508616).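 Also: top concentration of the series differs between compounds; higher means more rescue of cells from virus-induced death.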 The gist of the method: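 Readout was luminescence from ATPLite 1step added after a 6-day LACV infection (0.01 MOI) of SH-SY5Y cells that had received pin-transferred compound 24 hr after seeding.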
Test [7] deals with Calcium and integrin-binding protein 1 (Homo sapiens) (UniProt Q99828). Description: Primary qHTS for Identification of Calcium Integrin Binding Protein 1 (CIB1) Competitor (AID 1508620).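 Also: GST tagged CIB1 binding a fluorescein labelled alphaIIb integrin peptide tracer; top concentration of the series differs between compounds.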 A digest of the protocol: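 Fluorescence polarization competition: CIB1-GST (1 uM final) preincubated with compound 15 min at room temperature, then FITC-labeled alphaIIb peptide (100 nM final) added for another 15 min. Polarization read at Ex 480/Em 540.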
Sequence of Calcium and integrin-binding protein 1 (Homo sapiens) (Q99828 whole entry, looked up): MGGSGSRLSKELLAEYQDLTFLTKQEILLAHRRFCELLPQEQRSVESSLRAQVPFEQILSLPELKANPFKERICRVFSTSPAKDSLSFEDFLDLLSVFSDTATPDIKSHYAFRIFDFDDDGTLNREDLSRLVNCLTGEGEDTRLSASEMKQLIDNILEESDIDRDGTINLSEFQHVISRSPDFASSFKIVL

Test [8] is described as follows: Confirmatory screen NINDS Rhodamine qHTS for Zika virus inhibitors (AID 1347161). Also: potency is read from the fitted curve at half-maximal effect; nearly all actives have a fitted effect of over 60% in size. The gist of the method: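 Each compound, titrated, sat 15 min with 25 nM linked protease before 1.5 microM Rhodamine110 substrate went in. Fluorescence gain over the next 15 min, in pH 8.0 Tris with Tween 20, gave Hill-fitted curves.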
The test system of test [9] is Zika virus NS2B-NS3 protease (linked). Put plainly: 384 well plate NINDS AMC confirmatory qHTS for Zika virus inhibitors (AID 1347163).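 Also: linked protease at 5 30 or 60 nM final depending on run; fluorescence of AMC released from Ac-VKTGKR-AMC peptide cleaved by the protease; top concentration of the series differs between compounds; nearly all actives have a fitted effect of over 50% in size.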 The gist of the method:
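Linked protease 5/30/60 nM final; cpds up to 1 mM final, ~15 min preinc. Substrate Ac-VKTGKR-AMC 30 microM final. RT, dark, 25 min; FI ex 355/em 460; normalized to no-enzyme/no-inhibitor ctrls.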

Test [10] concerns Zika virus NS2B-NS3 protease (linked construct). Put plainly: 384 well plate NINDS Rhodamine confirmatory qHTS for Zika virus inhibitors (AID 1347164). Also: potency is read from the fitted curve at half-maximal effect; nearly all actives have a fitted effect of over 65% in size. To be noted: rhodamine-110 peptide substrate fluorescence. A digest of the protocol:
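Cleavage of Ac-LKRR-Rhodamine 110 (10 microM final) by linked protease (final 5, 30 or 60 nM) was followed as fluorescence at 485/538 nm after 25 min, room temperature, dark. Compounds preincubated ~15 min.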

Test [11] is described as follows: Vero cells viability qHTS for Zika virus inhibitors (AID 1347167). The gist of the method:
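Counter-screen for cytotoxicity of hits from NS2B-NS3 protease qHTS. Overnight-attached cells (2.5 x 10^5 cells/mL, DMEM/4% FBS) were dosed in titration, incubated 24 to 48 hours, then assayed by CellTiter Glo.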

Results filed as inconclusive are left out. Values without a mark were called inactive. Calls of active or inactive are those of the source. Calls follow the shape of the dose curve; as a rule, active = well fitted curve in the direction sought with a large enough effect; inconclusive = small, poorly fitted or top-dose-only effect, or another doubt; inactive = no such curve, though single readings can be large; an effect the other way counts as inactive or inconclusive.

Sequence of Protein phosphatase 1D (Homo sapiens) (O15297 whole entry, looked up): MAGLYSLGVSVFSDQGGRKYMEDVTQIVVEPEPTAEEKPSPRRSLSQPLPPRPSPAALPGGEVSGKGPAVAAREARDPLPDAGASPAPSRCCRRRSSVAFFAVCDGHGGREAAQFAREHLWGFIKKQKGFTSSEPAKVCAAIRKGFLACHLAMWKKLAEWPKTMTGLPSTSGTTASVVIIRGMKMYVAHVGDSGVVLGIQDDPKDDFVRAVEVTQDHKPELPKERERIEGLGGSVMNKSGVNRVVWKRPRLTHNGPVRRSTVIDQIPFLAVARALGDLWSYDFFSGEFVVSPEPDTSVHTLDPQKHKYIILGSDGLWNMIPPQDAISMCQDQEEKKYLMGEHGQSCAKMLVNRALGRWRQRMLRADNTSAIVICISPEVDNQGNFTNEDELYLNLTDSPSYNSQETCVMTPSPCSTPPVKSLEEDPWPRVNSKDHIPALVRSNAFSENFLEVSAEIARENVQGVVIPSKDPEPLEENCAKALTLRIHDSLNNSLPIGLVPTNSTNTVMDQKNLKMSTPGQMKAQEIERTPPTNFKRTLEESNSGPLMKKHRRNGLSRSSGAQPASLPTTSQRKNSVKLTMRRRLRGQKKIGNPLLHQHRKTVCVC

Take `CC(=O)[C@H]1CC[C@H]2[C@@H]3C=CC4=CC(=O)CC[C@@]4(C)[C@@H]3CC[C@]12C`: the Potency result in test [1], in [3], in [4] and in test [7] was “inactive” throughout. The molecule was called inactive in test [2], in test [5] and in test [6].

As to `CCN1CCN(c2cc(-c3ccc(F)cc3)c3c(n2)CCCCCC3)CC1`, the molecule was called inactive in [2], in [5] and in [6]. In addition, the Potency entry in test [3], in test [4] and in test [7] was “inactive” throughout.

`CN(C)C(=O)CNC(=O)Cc1ccccc1`: the outcome in test [2], in [5] and in test [6] was inactive. For the same molecule, the Potency result in test [3], in [4] and in [7] was “inactive” throughout.

With `CC1CC(=O)NN=C1c1ccc(NCC(C)(C)NCC(O)COc2cc(Cl)ccc2C#N)cc1` (stereo not drawn), the call in test [2], in [5] and in test [6] was inactive. Besides, the Potency result in test [3], in [4] and in test [7] was “inactive” each time.

As to `CCNC(=O)NCCCOc1cccc(CN2CCCCC2)c1`, the molecule was classed as inactive in test [2], in test [5] and in [6]. Also, the Potency result in test [3], in [4] and in [7] was “inactive” throughout.

Turning to `CCOC(=O)c1ccc(OCCN2C[C@H](O)[C@@H](O)[C@H](O)[C@H]2CO)cc1`, the call in test [2], in [5] and in test [6] was inactive. In addition, the Potency entry in test [3], in test [4] and in test [7] was “inactive” throughout.

Regarding `CCCCNc1ccc(C(=O)OCCN(CC)CC)cc1`, the call in test [2], in test [5] and in test [6] was inactive. Besides, the Potency result in test [3], in [4] and in [7] was “inactive” in each case.

Consider `O=C(CCC1CCN(Cc2ccccc2)CC1)c1ccc2c(c1)NCCCC2`, for which the result in test [2], in test [5] and in test [6] was inactive. Further, the Potency result in test [3], in test [4] and in [7] was “inactive” in each case.

As for `O=C(NN1CCCC1)NS(=O)(=O)c1ccc(Cl)cc1`, the outcome in [2], in [5] and in test [6] was inactive. Moreover, the Potency result in test [3], in test [4] and in test [7] was “inactive” each time.

Consider `CCOC(=O)Cn1cccc1-c1nc(-c2ccc(OC)cc2)c(-c2ccc(OC)cc2)s1`, for which the molecule was classed as inactive in test [2], in test [11] and in test [5]. For the same molecule, the Potency in [8] is 11.1 µM (active); in test [10], 0.398 µM (active). The Potency result in [9], in [3], in test [4] and in [7] was “inactive” throughout.

Consider `CC(C(=O)O)c1ccc(/C=C2\CCCCC2=O)cc1` (stereo not drawn), for which the result in test [2], in [5] and in test [6] was inactive. Further, the Potency result in test [3], in test [4] and in test [7] was “inactive” throughout.

Regarding `COc1cc(NS(=O)(=O)c2ccc(N)cc2)nc(C)n1`, the call in test [2], in test [5] and in test [6] was inactive. Also, the Potency result in test [3], in test [4] and in test [7] was “inactive” throughout.

Consider `CCCN(CCC)C(=O)C(CCC(=O)OCCCN1CCN(CCOC(=O)Cc2c(C)n(C(=O)c3ccc(Cl)cc3)c3ccc(OC)cc23)CC1)NC(=O)c1ccccc1` (stereo not drawn), for which the result in [2], in [5] and in test [6] was inactive. For the same molecule, the Potency result in test [3], in [4] and in test [7] was “inactive” each time.

In the case of `CN(CC1(C)CCCO1)S(=O)(=O)c1ccc(Cl)c(S(N)(=O)=O)c1` (stereo not drawn), the molecule was classed as inactive in test [2], in [5] and in [6]. Further, the Potency result in test [3], in test [4] and in [7] was “inactive” in each case.

The record behind these values is PubChem BioAssay (NCATS).
